Among the test systems are T-47D breast; BT-549 breast; MDA-MB-435 melanoma; SW-620 colon; MCF7 breast; HCT-116 colon; HCC-2998 colon; KM12 colon.
What all share (test): NCI-60 one-dose screen, 48 h (100 = growth as untreated, 0 = no growth, -100 = all killed)
What all share (details): 10 µM unless noted

The panel holds about 83,000 compounds, 20% with a hit somewhere; the sample as a whole holds those more often.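 Activity criterion: percent growth below 10, measured after cells in 96-well plates were exposed to a single compound concentration for 48 hours.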 Unmarked numbers belong to inactive results. Calls of active or inactive are those of the source. *1 amine or outer side, *2 acyl side, *3 side chain or, on linkers, in order; H or OH if unused. Where a SMILES comes first, the peptide text is derived from it. Bridges are numbered along the chain shown (N, C = ends). Roman numbers before positions name the chains, in order. [ ]: non-standard residue; d: D form. Actinocin(1to9) = Cc1c2oc3c(C)ccc(C(=O)[*:2])c3nc-2c(C(=O)[*:1])c(N)c1=O; NMeV = CN[CH](C(=O)O)C(C)C; Sar = CNCC(=O)O

Results on 17 compounds are retold here after PubChem BioAssay (NCI).

Turning to `CCCCCCCCCCCC[N+]1(CCCCCCCCCCCC)CCCC(C)C1` (stereo not given), the growth in the test with T-47D breast is -78.6% (active); with BT-549 breast, -72.2% (active); in the test on MDA-MB-435 melanoma, -58.7% (active); in the test on SW-620 colon it was -65.4% (active); in the test on MCF7 breast, -88.9% (active); with HCT-116 colon, -97.2% (active). Also, the growth was -96.6% (active) with HCC-2998 colon and -96.3% (active) in the test with KM12 colon.

On to `CSc1nc(C)c(C(=O)CCN2CCN(c3ccccn3)CC2)s1`, for which the growth was 66.7% in the test with T-47D breast; 113% with BT-549 breast; 104% in the test on MDA-MB-435 melanoma; 100% with SW-620 colon; 61.2% with MCF7 breast; 105% in the test with HCT-116 colon. Further, the growth in the test with HCC-2998 colon and in the test with KM12 colon was 106% throughout.

With `Cc1onc(-c2ccccc2)c1C(=O)N/N=C/c1cc(Cl)cc(Cl)c1O`, the growth is 42% with T-47D breast; 33.8% in the test with BT-549 breast; 45.2% in the test on MDA-MB-435 melanoma; 35.3% in the test on SW-620 colon; 18.8% in the test on MCF7 breast; 21% in the test on HCT-116 colon. Further, the growth in the test with HCC-2998 colon was 17.1%; in the test on KM12 colon, 30.6%.

In the case of `N#Cc1c2ccccc2nc2ccccc12`, the growth in the test on T-47D breast was 101%; with BT-549 breast it was 114%; in the test with MDA-MB-435 melanoma, 103%; in the test on SW-620 colon, 98.4%; in the test with MCF7 breast, 101%; with HCT-116 colon it was 105%. Besides, in the test with KM12 colon, the growth was 108%.

Take `O=C(/C=C/C(Cl)(Cl)Cl)Nc1ccc(Cl)cc1`: the growth with T-47D breast was 94.6%; in the test with BT-549 breast, 102%; in the test with MDA-MB-435 melanoma it was 105%; with SW-620 colon, 110%; with MCF7 breast, 99.8%; with HCT-116 colon, 104%. Besides, the results for the growth with HCC-2998 colon and with KM12 colon were 108% and 132%, respectively.

As to `CCCCCCCCCCCCNCCCc1ccccc1`, the growth is 54.9% with T-47D breast; 85.9% with BT-549 breast; 100% in the test on MDA-MB-435 melanoma; 46.1% in the test with SW-620 colon; 25.4% in the test with MCF7 breast; 20.4% in the test on HCT-116 colon. Besides, the growth with KM12 colon is 27.2%.

With `CC1=CC(=NC(=O)CBr)C=C/C1=N\S(=O)(=O)c1ccccc1`, the growth in the test on T-47D breast is 12.3%; in the test with BT-549 breast it was 65.6%; with MDA-MB-435 melanoma, 43.4%; in the test on SW-620 colon it was 17%; with MCF7 breast, 16.3%; in the test with HCT-116 colon, 22.8%. The figures for the growth in the test on HCC-2998 colon and with KM12 colon were 110% and 106%, respectively.

In the case of `CC1(C)CCCC2=C1C(=O)N(SC(Cl)(Cl)Cl)C2=O`, the growth is 66.9% in the test on T-47D breast; 95.8% in the test with BT-549 breast; 92.1% in the test with MDA-MB-435 melanoma; 88% in the test on SW-620 colon; 67.3% in the test with MCF7 breast; 75.5% with HCT-116 colon. Also, the growth with HCC-2998 colon is 96.5%; in the test with KM12 colon, 101%.

As for `CCC(C)C1NC(=O)C(NC(=O)c2c3nc4c(C(=O)NC5C(=O)NC(C(C)CC)C(=O)N6CCCC6C(=O)N(C)CC(=O)N(C)C(C(C)C)C(=O)OC5C)ccc(C)c4oc-3c(C)c(=O)c2N)C(C)OC(=O)C(C(C)C)N(C)C(=O)CN(C)C(=O)C2CCCN2C1=O` (stereo not given) (I: TIP[Sar][NMeV] / II: TIP[Sar][NMeV]; ester I:1-I:C, II:1-II:C; linker I:N-II:N via Actinocin(1to9); configuration not given here), the growth in the test with T-47D breast was -8.27% (active); in the test on BT-549 breast, -41.6% (active); in the test on MDA-MB-435 melanoma it was -91.1% (active); in the test with SW-620 colon, -20.8% (active); in the test with MCF7 breast, -26.2% (active); with HCT-116 colon it was 0.361% (active). Besides, the growth with KM12 colon is -25.6% (active).

In the case of `CC1C(c2ccccc2)OCCN1C(=S)Nc1ccc(S(=O)(=O)N2CCCCC2)cc1` (stereo not given), the growth in the test with T-47D breast was 96.9%; with BT-549 breast, 97.6%; in the test with MDA-MB-435 melanoma it was 89.4%; in the test with SW-620 colon it was 87.6%; in the test with MCF7 breast, 91.3%; in the test with HCT-116 colon, 91.8%. In addition, the growth in the test with KM12 colon is 92.1%.

Take `COc1ccc2nc3cc([N+](=O)[O-])ccc3c(NNc3ccccc3)c2c1`: the growth in the test with T-47D breast is 77.9%; in the test on BT-549 breast, 67.3%; in the test on MDA-MB-435 melanoma, 107%; in the test with SW-620 colon, 86.1%; in the test on MCF7 breast it was 72.9%; in the test with HCT-116 colon, 41.2%. In addition, the growth in the test with KM12 colon is 81.7%.

Turning to `CN(C)c1ccc(C(=C2C=CC(=[N+](C)C)C=C2)c2ccc(N(C)C)cc2)cc1`, the growth in the test with T-47D breast was -19.2% (active); in the test on BT-549 breast, -66% (active); with MDA-MB-435 melanoma it was -82.6% (active); in the test with SW-620 colon it was -67.2% (active); with HCT-116 colon, -83.3% (active); with HCC-2998 colon, -91.6% (active). In addition, the growth in the test on KM12 colon was -95.6% (active).

For `CCCCCCCCCCCC[n+]1ccccc1` (tested in a mixture with another compound), the growth in the test with T-47D breast is 14.4%; in the test on BT-549 breast, -57.6% (active); in the test with MDA-MB-435 melanoma, -74% (active); in the test with SW-620 colon, 0.841% (active); with HCT-116 colon, -9.07% (active); in the test on HCC-2998 colon, -47.7% (active). In addition, in the test on KM12 colon, the growth is -95.7% (active).

On to `CCCC[n+]1c(/C=C\c2c(OC)cc(OC)cc2OC)ccc2ccccc21`, for which the growth in the test on T-47D breast is -3.69% (active); in the test with BT-549 breast it was 15.5%; in the test with MDA-MB-435 melanoma it was -41.2% (active); in the test with SW-620 colon, 5.08% (active); with HCT-116 colon it was 2.83% (active); with HCC-2998 colon, 2.5% (active). The growth with KM12 colon is -78.6% (active).

As for `C/C(=N\NC(=S)N1CC2CCC(CC2)C1)c1ccccn1`, the growth in the test with T-47D breast is 17.4%; with BT-549 breast, 30.4%; with MDA-MB-435 melanoma, 11.5%; with SW-620 colon, 14.3%; with HCT-116 colon, 7.24% (active); in the test with HCC-2998 colon, 29.3%. Further, the growth in the test with KM12 colon is 9.58% (active).

As for `CC(C)(C)c1ccc(O)c(-c2ccccc2)c1`, the growth with T-47D breast is 109%; with BT-549 breast, 131%; in the test on MDA-MB-435 melanoma, 124%; in the test on SW-620 colon, 98.9%; in the test with HCT-116 colon, 102%; in the test with HCC-2998 colon, 103%. Besides, the growth in the test on KM12 colon is 104%.

On to `Cn1ccc(=Nc2ccc(NC(=O)c3ccc(N=c4ccn(C)c5ccc([N+](=O)[O-])cc45)cc3)cc2)cc1`, for which the growth with T-47D breast is 54.9%; with BT-549 breast, 56.1%; in the test on MDA-MB-435 melanoma, 83.4%; with SW-620 colon, 70.8%; with MCF7 breast, 55.6%; in the test with HCT-116 colon, 32.6%. In addition, the growth with KM12 colon was 57.8%.
